The record followed here is PubChem BioAssay.

Several values for one entry are separate records, joined by “and”; a condition that tells them apart may be missing. Identical values can stand only once. Inconclusive results are not listed. Activity calls are given as the source filed them.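 Rule for the calls, unless noted: active = response below a set limit, under 55% cells CD8-positive and vesicle-bound, and CD8 cells' 90th-percentile brightness under 279; inactive = the rest.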

The nature of one assay: modulators of AGP1-GFP expression in yeast TOR pathway, primary screen, cell-based, multiplex flow cytometry, S. cerevisiae (AID 1887;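 active = GFP signal above the screen-wide mean plus 3 SD, that is over about 124.5% of the solvent control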;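 note: AGP1-GFP fusion strain of S. cerevisiae within a five-strain barcoded multiplex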). The settings on record: 3 h, at 10 µM, stronger effect = higher value.
Take `CCCCOc1cc(C(=O)NCCN(CC)CC)c2ccccc2n1`: the GFP response, % of DMSO was 92.8% (inactive).

For the compound `O=C(CSCc1ccccc1)NCCCN1CCOCC1`, the GFP response, % of DMSO is 107% (inactive).

On to `COC(=O)c1ccc(OCCCCN2CC(C)OC(C)C2)cc1` (stereo not given), for which the GFP response, % of DMSO was 102% (inactive).

In the case of `CCOc1ccc(C(=O)NC(C)C2COc3ccccc3O2)cc1` (stereo not given), the GFP response, % of DMSO is 106% (inactive).

As to `CSCC[C@H](NC(=O)OC(C)(C)C)C(=O)N1CCC(C(=O)N[C@@H](C)C(=O)O)CC1`, the GFP response, % of DMSO was 98.8% (inactive).

Consider `O=C(N/C(=C/C=C\c1ccccc1)C(=O)N1CCOCC1)c1ccc(Br)cc1`, for which the GFP response, % of DMSO was 115% (inactive).

With `COc1ccc2[nH]c(=O)c(CN(C(=O)c3ccco3)C(C)C)cc2c1`, the GFP response, % of DMSO was 92.6% (inactive).

Consider `COc1cc(-c2cccs2)cc(=O)c2c(C)oc(C)c12`, for which the GFP response, % of DMSO was 93.2% (inactive).

For the compound `CCC(=O)O[C@]1(C(=O)CCl)[C@@H](C)C[C@H]2[C@@H]3CCC4=CC(=O)C=C[C@]4(C)[C@@]3(F)[C@@H](O)C[C@@]21C`, the GFP response, % of DMSO was 106% (inactive).

As to `COCCN(CCOC)Cc1c(C)[nH]c2c(C)c(C)ccc2c1=O`, the GFP response, % of DMSO is 102% (inactive).

With `COc1ccccc1/C=C/C(=O)OCCN1CCOCC1`, the GFP response, % of DMSO is 103% (inactive).

Regarding `c1ccc(Cn2nnc3cnccc32)cc1`, the GFP response, % of DMSO was 107% (inactive).

Turning to `Nc1cnn(C2OC(CO)C(O)C2O)c(=O)n1` (stereo not given), the GFP response, % of DMSO is 99.4% (inactive).

In the case of `Cc1ccc(C(=O)Nc2ccccc2C(=O)NC(C(=O)O)C(C)C)cc1` (stereo not given), the GFP response, % of DMSO is 101% (inactive).

Take `NC(CO)C(=O)NNCc1ccc(O)c(O)c1O` (stereo not given): the GFP response, % of DMSO was 96.5% (inactive).

For the compound `CC12CCCCN1CCCc1c2[nH]c2ccccc12` (stereo not given), the GFP response, % of DMSO is 99.5% (inactive).

In the case of `CN(C)CCN(Cc1ccc(Cl)cc1)c1ccccn1`, the GFP response, % of DMSO is 118% (inactive).

As to `CSc1cccc(NC(=O)/C=C/c2ccccc2)c1`, the GFP response, % of DMSO is 80.5% (inactive).

As to `Cc1oc2cc(O)cc(O)c2c(=O)c1-c1ccc2c(c1)OCCCO2`, the GFP response, % of DMSO is 91.7% (inactive).

Turning to `CNC(=O)Oc1ccc2c(c1)[C@]1(C)CCN(C)[C@@H]1N2C`, the GFP response, % of DMSO is 122% (inactive).

Regarding `CCCCNc1ccc(C(=O)OCCN(C)C)cc1`, the GFP response, % of DMSO is 97.3% (inactive).

`O=C(COc1cc(O)c2c(=O)c3ccccc3oc2c1)OCc1ccccc1`: the GFP response, % of DMSO was 97.6% (inactive).

The next assay can be described thus: inhibitors of CD8+ T cell-vesicle binding, pilot screen, LFA-1/ICAM-1 modulator project, MLPCN validation set, flow cytometry (AID 2523).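 For vesicle binding response: mean PE anti-B7-1 fluorescence of CD8+ cells relative to row control; 100% = QL9-loaded vesicles with DMSO vehicle in the same plate row.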 The settings on record: 2C mouse CD8+ T cells, at 7 µM, stronger effect = lower value; double positive events: measured here: CD8+/vesicle+ event percentage. For orientation: In flow cytometry, cells or beads pass a laser one at a time.
On to `Cc1nc(-c2coc3c(CN(C)C)c(O)ccc3c2=O)cs1`, for which the double positive events was determined as 61.6% and the vesicle binding response is 143% (inactive).

As to `COCCCN1C(=O)C(=O)/C(=C(/O)c2ccc3c(c2)CC(C)O3)C1c1cccnc1` (stereo not given), the double positive events was found to be 59% and the vesicle binding response is 137% (inactive).

On to `O=C(Nc1ccccc1C(=O)N1CCCCCC1)c1ccccc1Cl`, for which the vesicle binding response was 146% (inactive) and the double positive events was determined as 60.2%.

In the case of `Fc1ccc(-c2cc(-c3ccccc3)nc(-n3cccn3)n2)cc1`, the vesicle binding response was 11.1% (inactive) and the double positive events worked out at 57.7%.

For the compound `NS(=O)(=O)c1cc2c(cc1Cl)NC(C(Cl)Cl)NS2(=O)=O` (stereo not given), the vesicle binding response is 132% (inactive) and the double positive events amounted to 63%.

`CCC(C(=O)Nc1ccc2c(c1)OCCO2)c1ccccc1` (stereo not given): the vesicle binding response is 143% (inactive) and the double positive events is 58.6%.

Turning to `c1ccc(CNc2ncnc3nc[nH]c23)cc1`, the double positive events was found to be 63.6% and the vesicle binding response is 581% (inactive).

On to `Cc1cc(/C=N/O)c(C)n1-c1ccc(Br)cc1`, for which the double positive events worked out at 65.6% and the vesicle binding response is 263% (inactive).

For `COc1ccc(/C=C/C(=O)c2cc3cccc(OC)c3oc2=O)cc1`, the double positive events turned out to be 57.4% and the vesicle binding response was 172% (inactive).

On to `Cc1ccc(C2=NOC(=O)/C2=C\C=C\c2ccccc2)cc1`, for which the double positive events was determined as 69.9% and the vesicle binding response is 167% (inactive).

Regarding `CCc1ccc(/C=C2\Oc3cc(OC(=O)N4CCOCC4)ccc3C2=O)cc1`, the double positive events stood at 64.9% and the vesicle binding response was 164% (inactive).

As to `COc1cc(NC(=S)NN2CCN(C)CC2)cc(OC)c1OC`, the vesicle binding response was 240% (inactive) and the double positive events came to 62.3%.

As for `C[C@]12CCC3C(CC=C4C[C@@H](O)CC[C@@]43C)C1CCC2[C@]1(C)CCC(=O)O1` (stereo not given in full), the vesicle binding response was 164% (inactive) and the double positive events was found to be 57%.

As for `COC(=O)c1cc(OC)c(OC)cc1NC(=O)CN1C(=O)c2ccccc2C1=O`, the double positive events is 54.6% and the vesicle binding response was 150% (inactive).

As to `c1ccc(CN(CC2=NCCN2)c2ccccc2)cc1`, the double positive events is 64.5% and 68.1%; the vesicle binding response was 273% (inactive) and 176% (inactive).

Take `Cc1oncc1C(=O)Nc1ccc(C(F)(F)F)cc1`: the vesicle binding response was 171% (inactive) and the double positive events was found to be 57.4%.

As to `Cn1cc(C2N3CC4(C)CN2CC(C)(C3)C4=O)c2ccccc21` (stereo not given), the vesicle binding response is 485% (inactive) and the double positive events amounted to 50.6%.

For the compound `CCCCOc1cc(C(=O)NCCN(CC)CC)c2ccccc2n1`, the vesicle binding response is 187% (inactive) and 185% (inactive); the double positive events was 48.4% and 71.1%.

Take `O=C(CSCc1ccccc1)NCCCN1CCOCC1`: the vesicle binding response is 197% (inactive) and the double positive events was 62.4%.

`COC(=O)c1ccc(OCCCCN2CC(C)OC(C)C2)cc1` (stereo not given): the vesicle binding response is 228% (inactive) and the double positive events amounted to 63.1%.

As to `CCOc1ccc(C(=O)NC(C)C2COc3ccccc3O2)cc1` (stereo not given), the double positive events came out at 61.2% and the vesicle binding response was 111% (inactive).

For the compound `CSCC[C@H](NC(=O)OC(C)(C)C)C(=O)N1CCC(C(=O)N[C@@H](C)C(=O)O)CC1`, the double positive events was 65.4% and the vesicle binding response is 154% (inactive).

On to `O=C(N/C(=C/C=C\c1ccccc1)C(=O)N1CCOCC1)c1ccc(Br)cc1`, for which the double positive events is 65.2% and the vesicle binding response was 185% (inactive).

`COc1ccc2[nH]c(=O)c(CN(C(=O)c3ccco3)C(C)C)cc2c1`: the double positive events was determined as 72.1% and the vesicle binding response was 221% (inactive).

In the case of `COc1cc(-c2cccs2)cc(=O)c2c(C)oc(C)c12`, the vesicle binding response is 235% (inactive) and the double positive events worked out at 62.6%.

Consider `CCC(=O)O[C@]1(C(=O)CCl)[C@@H](C)C[C@H]2[C@@H]3CCC4=CC(=O)C=C[C@]4(C)[C@@]3(F)[C@@H](O)C[C@@]21C`, for which the vesicle binding response was 228% (inactive) and the double positive events came out at 64.6%.

In the case of `COCCN(CCOC)Cc1c(C)[nH]c2c(C)c(C)ccc2c1=O`, the vesicle binding response is 132% (inactive) and the double positive events is 63.2%.

On to `COc1ccccc1/C=C/C(=O)OCCN1CCOCC1`, for which the vesicle binding response was 229% (inactive) and the double positive events turned out to be 56.7%.

Consider `c1ccc(Cn2nnc3cnccc32)cc1`, for which the double positive events was 57.9% and the vesicle binding response was 67.8% (inactive).

Turning to `Nc1cnn(C2OC(CO)C(O)C2O)c(=O)n1` (stereo not given), the double positive events was 63.4% and the vesicle binding response is 463% (inactive).

Regarding `Cc1ccc(C(=O)Nc2ccccc2C(=O)NC(C(=O)O)C(C)C)cc1` (stereo not given), the vesicle binding response is 175% (inactive) and the double positive events came out at 57.3%.

Take `NC(CO)C(=O)NNCc1ccc(O)c(O)c1O` (stereo not given): the double positive events stood at 65.1% and the vesicle binding response is 130% (inactive).

With `CC12CCCCN1CCCc1c2[nH]c2ccccc12` (stereo not given), the vesicle binding response is 149% (inactive) and the double positive events came to 61.3%.

Consider `CN(C)CCN(Cc1ccc(Cl)cc1)c1ccccn1`, for which the vesicle binding response was 125% (inactive) and the double positive events turned out to be 61.2%.

Turning to `CSc1cccc(NC(=O)/C=C/c2ccccc2)c1`, the vesicle binding response is 219% (inactive) and the double positive events worked out at 62.5%.

With `Cc1oc2cc(O)cc(O)c2c(=O)c1-c1ccc2c(c1)OCCCO2`, the double positive events was 60.8% and the vesicle binding response is 195% (inactive).

For `CNC(=O)Oc1ccc2c(c1)[C@]1(C)CCN(C)[C@@H]1N2C`, the vesicle binding response is 183% (inactive) and the double positive events was 62.8%.

Turning to `CCCCNc1ccc(C(=O)OCCN(C)C)cc1`, the double positive events came to 63.6% and the vesicle binding response is 212% (inactive).

As for `O=C(COc1cc(O)c2c(=O)c3ccccc3oc2c1)OCc1ccccc1`, the double positive events is 61% and the vesicle binding response was 152% (inactive).
